Experimental findings from PubChem BioAssay (Tox21) are described below.

Where “and” joins values, the source holds several entries; their conditions need not be identical. Equal values may be shown once. Inconclusive results are not listed. More than one record can exist for a structure, and the calls need not agree. Calls of active or inactive are those of the source. Unless noted, the call rests on the fitted dose curve; in most records, active means well fitted curve in the direction sought with a large enough effect in the repeat runs; inconclusive means weak or mixed curves; inactive means no such curve, though single readings can be large; an effect the other way counts as inactive or inconclusive.

For assay [1], the target named is Estrogen receptor (Homo sapiens) (UniProt P03372). Kind of assay: qHTS assay to identify small molecule antagonists of the estrogen receptor alpha (ER-alpha) signaling pathway using the BG1 cell line in the presence of 0.1 nM 17-beta-estradiol (AID 1259244). Further: nearly all actives have a fitted effect of over 50% in size. In short, it runs like this:
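Cells: VM7Luc4E2, endogenous ER-alpha, 4x ERE-luc stable. Pre-culture 5 d, phenol red-free, charcoal-stripped FBS. Plated 24 h, compound + E2 0.1 nM final, 22 h 37C/5% CO2. Readout ONE-Glo luminescence.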

The nature of assay [2]: qHTS assay to identify small molecule phospholipidosis (PLD) inducers (AID 1259344; active means well fitted curve in the direction sought with a large enough effect; an effect the other way counts as inactive or inconclusive). In short, it runs like this:
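Quantitative HTS in HepG2: compound plus LipidTOX Red dye for 24 h, paraformaldehyde fixation with Hoechst 33342, widefield high-content imaging; amiodarone as positive and DMSO as negative control.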

A short description of assay [3]: qHTS assay to identify small molecule HDAC inhibitors (AID 1259364). Further: top concentration of the series differs between compounds; nearly all actives have a fitted effect of over 45% in size. The essentials: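 Luminescence from a cell-permeant luminogenic class I/II HDAC substrate reports endogenous deacetylase activity in intact HCT-116 cells treated with compounds for 2 h.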
Assay [4] in a line: qHTS assay to identify small molecule HDAC inhibitors - cell viability counter screen (AID 1259365). Further: nearly all actives have a fitted effect of over 50% in size. Further: potency means the concentration at half of the fitted maximal effect. The essentials:
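Cytotoxicity was gauged in wild-type HCT-116 cells after a brief 2hr treatment with DMSO-dissolved compounds at 37C and 5% CO2, using CellTiter-Glo luminescence developed for 30min at room temperature.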

Assay [5] in a line: qHTS assay to identify small molecule agonists of the sonic hedgehog signaling (Shh) pathway - cell viability counter screen (AID 1259366). Further: nearly all actives have a fitted effect of over 50% in size. Further: potency means the concentration at half of the fitted maximal effect. The essentials: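 Stable Gli1-Luc NIH/3T3 clone, 2,000 cells/well. Compound exposure 24hr at 37C. Read-out: CellTiter-Fluor fluorescence.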
Assay [6] is described as follows: qHTS assay to identify small molecule antagonists of the sonic hedgehog signaling (Shh) pathway - cell viability counter screen (AID 1259367). Further: nearly all actives have a fitted effect of over 55% in size. Further: potency means the concentration at half of the fitted maximal effect. The essentials: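 Seed 3T3 Gli1-Luc cells at 2,000 per well; incubate 4 hr; add compound in DMSO, then conditioned medium; incubate at 37C with 5% CO2; add CellTiter-Fluor after 23 hr; read fluorescence 1 hr later.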
A short description of assay [7]: qHTS assay to identify small molecule agonists of the sonic hedgehog signaling (Shh) pathway (AID 1259368; calls by dose curve;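 further: NIH/3T3-derived 3T3Gli1-Luc cells carrying a stable Gli1-driven firefly luciferase reporter; series mostly up to about 92 µM; nearly all actives have a fitted effect of over 15% in size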). The essentials:
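3T3Gli1-Luc (NIH/3T3 clone, stable Gli1-Luc); 4 hr pre-incubation, then cpd in DMSO 24 hr, 37 C/5% CO2; luciferase reagent 30 min RT; luminescence.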

Assay [8] in a line: qHTS assay to identify small molecule antagonists of the sonic hedgehog signaling (Shh) pathway (AID 1259369; calls by dose curve; further: nearly all actives have a fitted effect of over 45% in size; further: potency means the concentration at half of the fitted maximal effect). The essentials: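 3T3Gli1-Luc, conditioned-medium-stimulated, 24hr cpd, 37C/5% CO2; Gli1-driven firefly Luc luminescence after 30min RT with luciferase reagent. Cells plated 4hr before cpd.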
Assay [9] has as its target Estrogen receptor beta (Homo sapiens) (UniProt Q92731). Kind of assay: qHTS assay to identify small molecule agonists of the estrogen receptor beta (ER-beta) signaling pathway (AID 1259377; active means well fitted activation curve with a large enough effect in the signal ratio in the repeat runs, not every such curve was filed as active; the % refers to the signal ratio). The essentials:
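Measured by fluorescence intensity from a B/G FRET beta-lactamase substrate (2 h, room temperature) in ER-beta-UAS-bla HEK293T cells treated with DMSO-dissolved compounds for 16 hr at 37C and 5% CO2.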

For assay [10] the target is unchanged. Kind of assay: qHTS assay to identify small molecule antagonists of the estrogen receptor beta (ER-beta) signaling pathway (AID 1259378; active means well fitted inhibition curve with a large enough effect in the signal ratio in the repeat runs, not every such curve was filed as active; the % refers to the signal ratio). In short, it runs like this:
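ER-beta-UAS-bla HEK293T cells in 2% charcoal-stripped FBS medium treated with compound plus 1nM final 17-beta-estradiol for 16 hr at 37C. Beta-lactamase reporter read by FRET substrate fluorescence after 2 hours at room temperature.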
On the % scale 0 is the no-effect control and ±100 the full control effect.

Sequence of Estrogen receptor (Homo sapiens) (P03372 whole entry, looked up): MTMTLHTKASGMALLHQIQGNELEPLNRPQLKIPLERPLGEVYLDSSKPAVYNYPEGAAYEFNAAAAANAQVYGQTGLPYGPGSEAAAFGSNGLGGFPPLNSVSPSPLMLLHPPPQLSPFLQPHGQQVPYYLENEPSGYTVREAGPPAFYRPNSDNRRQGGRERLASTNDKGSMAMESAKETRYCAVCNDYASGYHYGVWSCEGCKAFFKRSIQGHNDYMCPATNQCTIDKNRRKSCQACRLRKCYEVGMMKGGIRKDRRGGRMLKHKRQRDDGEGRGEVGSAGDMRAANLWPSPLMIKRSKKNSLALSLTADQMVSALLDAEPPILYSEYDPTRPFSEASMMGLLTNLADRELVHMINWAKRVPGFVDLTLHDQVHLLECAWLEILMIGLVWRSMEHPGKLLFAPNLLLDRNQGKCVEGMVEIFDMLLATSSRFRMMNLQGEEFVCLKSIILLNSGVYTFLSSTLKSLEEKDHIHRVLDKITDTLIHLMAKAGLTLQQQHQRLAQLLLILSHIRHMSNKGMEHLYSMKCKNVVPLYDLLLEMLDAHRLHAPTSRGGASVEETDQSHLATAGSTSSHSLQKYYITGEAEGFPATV
Sequence of Estrogen receptor beta (Homo sapiens) (Q92731 whole entry, looked up): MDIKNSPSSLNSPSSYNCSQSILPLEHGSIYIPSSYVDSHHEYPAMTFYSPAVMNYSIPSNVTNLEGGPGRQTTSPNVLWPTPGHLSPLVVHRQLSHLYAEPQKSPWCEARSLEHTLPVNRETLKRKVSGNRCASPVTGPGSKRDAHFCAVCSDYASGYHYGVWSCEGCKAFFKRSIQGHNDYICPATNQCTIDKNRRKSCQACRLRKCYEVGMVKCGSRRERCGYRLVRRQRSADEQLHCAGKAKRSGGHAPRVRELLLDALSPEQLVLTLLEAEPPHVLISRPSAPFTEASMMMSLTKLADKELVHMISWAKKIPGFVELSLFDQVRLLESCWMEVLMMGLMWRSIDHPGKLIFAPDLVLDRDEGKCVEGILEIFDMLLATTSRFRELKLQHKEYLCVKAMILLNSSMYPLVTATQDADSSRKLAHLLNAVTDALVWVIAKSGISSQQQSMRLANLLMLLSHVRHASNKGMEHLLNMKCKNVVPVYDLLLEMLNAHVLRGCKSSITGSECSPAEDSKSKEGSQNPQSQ

On to `Oc1ccccc1-c1ccccc1`, for which the Potency result in [1], in assay [3], in assay [4], in [5] and in [6] was “inactive” in each case. In addition, the result in assay [2] and in [7] was inactive. Besides, the Potency result in assay [8] was “inactive and 62.6 µM (active)”.
On to `C[C@]12CCC(=O)C=C1CC[C@@H]1[C@@H]2CC[C@]2(C)C(=O)CC[C@@H]12`, for which the Potency entry in assay [1], in assay [3], in [4], in assay [5] and in assay [10] was “inactive” throughout. Moreover, the Potency is 60.1 µM (active) and inactive in [6]; 15.1 µM (active) and 13.7 µM (active) and inactive in assay [8]. Further, the outcome in assay [7] and in assay [9] was inactive.
For `CN(C)[C@@H]1C(=O)C(C(N)=O)=C(O)[C@@]2(O)C(=O)C3=C(O)c4c(O)cccc4[C@@](C)(O)[C@H]3[C@H](O)[C@@H]12`, the outcome in [2] and in [7] was inactive. The Potency entry in [3], in assay [4], in assay [5] and in assay [6] was “inactive” each time.
For the compound `O=C(O)COc1ccc(Cl)cc1Cl`, the Potency entry in assay [3], in assay [4], in assay [5], in [6] and in assay [8] was “inactive” in each case. The compound was called inactive in assay [7].
Turning to `CCCC[n+]1ccccc1C`, the Potency entry in [3], in assay [4], in [5] and in assay [6] was “inactive” each time. Besides, the call in [7] was inactive.
Turning to `COc1ccc(N)cc1`, the Potency entry in assay [3], in assay [4], in [5] and in assay [6] was “inactive” each time. In addition, in assay [7], the compound was classed as inactive.
Turning to `CCCCCCCCCCCCCCCCn1cc[n+](C)c1`, the Potency result in assay [3] and in [4] was “inactive” in each case. In addition, the compound was called inactive in assay [7].
Consider `CCCCCCn1cc[n+](C)c1`, for which the Potency entry in assay [3], in assay [4], in [5] and in assay [6] was “inactive” throughout. The compound was called inactive in assay [7]. The Potency in [8] was 7.74 µM (active) and 89.9 nM (active).
Turning to `CCCCCCCCCCn1cc[n+](C)c1`, the Potency entry in assay [3], in assay [4], in [5] and in assay [6] was “inactive” throughout. Further, the result in assay [7] was inactive.
Consider `N#CS`, for which the Potency entry in [3], in assay [4], in assay [5], in [6] and in assay [8] was “inactive” throughout. Further, the outcome in assay [7] was inactive.
For `O=C(O)c1ccccc1O`, the Potency entry in assay [3], in assay [4], in [5] and in assay [6] was “inactive” each time. For the same compound, the compound was called inactive in assay [7].
Take `CCCCn1cc[n+](C)c1C`: the Potency result in [3], in assay [4], in assay [5] and in assay [6] was “inactive” each time. Also, the result in assay [7] was inactive.
Consider `CCCC[N+]1(C)CCCC1`, for which the Potency entry in assay [3], in assay [4], in assay [5] and in assay [6] was “inactive” throughout. In addition, the compound was classed as inactive in assay [7].
Take `CC(=O)O`: the Potency entry in [3], in assay [4], in assay [5] and in assay [6] was “inactive” throughout. Besides, the call in [7] was inactive.
On to `CCn1cc[n+](C)c1C`, for which the Potency entry in assay [3], in assay [4], in [5] and in assay [6] was “inactive” each time. Also, the call in assay [7] was inactive.
`O=c1nc(O)n(Cl)c(=O)n1Cl`: the Potency result in assay [3], in [4], in assay [5] and in assay [6] was “inactive” in each case. For the same compound, in [7], the result was inactive.
For the compound `Cc1cc(Cl)ccc1N`, the Potency result in [3], in assay [4], in assay [5], in assay [6] and in assay [8] was “inactive” each time. In addition, in assay [7], the outcome was inactive.
For the compound `CCCC[n+]1ccc(C)cc1`, the Potency result in [3] was “inactive”. Also, the Potency entry in assay [4] was “inactive and 60.8 µM (active)”; in [5] it was “inactive and 60.8 µM (active)”; in [6] it was “inactive and 60.8 µM (active)”; in assay [8], “inactive and 24.2 µM (active) and 13.7 µM (active)”. The compound was classed as inactive in assay [7].
As for `CC[N+]1(C)CCCC1`, the Potency result in assay [3], in assay [4], in assay [5] and in assay [6] was “inactive” in each case. Besides, the compound was called inactive in [7]. In [8], the Potency was 39.5 µM (active) and inactive.
Turning to `CCCCCCCCCCCCn1cc[n+](C)c1`, the Potency entry in [3] and in assay [4] was “inactive” throughout. For the same compound, the Potency in assay [5] is 27.3 µM (active) [middle of 6 runs]; in [6] it was 31.2 µM (active) [middle of 5 runs]. Besides, in [7], the compound was called inactive.
For the compound `CCC[N+]1(C)CCCCC1`, the Potency result in assay [3], in [4], in assay [5] and in assay [6] was “inactive” throughout. Further, the compound was called inactive in [7].
In the case of `CCCC[n+]1ccccc1`, the Potency result in [3], in [4], in [5] and in assay [6] was “inactive” each time. Also, the compound was called inactive in assay [7].
Regarding `CCCCCCCCCCCC(=O)O`, the Potency result in [3], in [4], in assay [5] and in assay [6] was “inactive” each time. In assay [7], the outcome was inactive.
Regarding `CCCCCCCCn1cc[n+](C)c1`, the Potency result in assay [3], in assay [4], in [5] and in [6] was “inactive” each time. The compound was classed as inactive in assay [7].
As to `CCCCCC[n+]1ccccc1`, the Potency result in assay [3], in assay [4], in assay [5] and in assay [6] was “inactive” each time. The compound was classed as inactive in assay [7].
Regarding `O=[N+]([O-])O`, the Potency result in assay [3], in assay [4], in assay [5], in [6] and in assay [8] was “inactive” each time. In addition, in [7], the result was inactive.
Consider `CCC[N+]1(C)CCCC1`, for which the Potency entry in [3], in assay [4], in assay [5] and in assay [6] was “inactive” in each case. In assay [7], the result was inactive.
In the case of `CCCC[N+]1(C)CCCCC1`, the Potency result in assay [3], in assay [4], in assay [5], in assay [6] and in [8] was “inactive” throughout. Also, the result in assay [7] was inactive.
Regarding `O=[N+]([O-])c1ccccc1O`, the Potency entry in assay [3], in assay [4], in [5], in [6] and in assay [10] was “inactive” throughout. In addition, the outcome in assay [7] and in assay [9] was inactive.
Take `COc1ccccc1N`: the Potency result in assay [3], in assay [4], in [5], in assay [6] and in assay [8] was “inactive” throughout. Moreover, the call in assay [7] was inactive.
Regarding `CCCn1cc[n+](C)c1`, the Potency result in [3], in assay [4], in assay [5] and in [6] was “inactive” throughout. Further, in [7], the outcome was inactive.
With `O=C(O)CC(O)(CC(=O)O)C(=O)O`, the Potency result in assay [3], in assay [4], in assay [5], in [6] and in [8] was “inactive” each time. In addition, in assay [7], the result was inactive.
Take `O=C(O)CCl`: the Potency entry in assay [3], in [4], in assay [5], in assay [6], in [8] and in assay [10] was “inactive” in each case. For the same compound, the compound was classed as inactive in assay [7] and in assay [9].
On to `CCCC[n+]1cccc(C)c1`, for which the Potency result in assay [3], in assay [4], in assay [5], in assay [6] and in assay [8] was “inactive” in each case. Besides, the compound was called inactive in assay [7].
Regarding `CCCCn1cc[n+](C)c1`, the Potency result in assay [3], in [4], in assay [5] and in assay [6] was “inactive” in each case. For the same compound, in [7], the compound was classed as inactive.
Consider `O=S(=O)(O)O`, for which the Potency result in [3], in [4], in assay [5] and in [6] was “inactive” in each case. The compound was called inactive in [7].
